From PubChem
Shown are actives, neighbours in structure and some others; about 11% of the full set was active somewhere.
ALDH1A1 inh = qHTS Assay for Inhibitors of Aldehyde Dehydrogenase 1 (ALDH1A1); Aldehyde dehydrogenase 1A1 (Homo sapiens), P00352; Purified ALDH1A1, NADH fluorescence, propionaldehyde substrate; Potency, µM (highest dose often 75.3 µM), without a hit: at the top dose activity, negative = inhibition, actives largely listed as inhibitors; hit rate 7.3% among 220,000; AID 1030, 2008;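 further: potency means the concentration at half of the fitted maximal effect; plate controls were no enzyme wells and a reference inhibitor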
KDM4E inh = qHTS Assay for Inhibitors of Human Jumonji Domain Containing 2E (JMJD2E). Lysine-specific demethylase 4E (Homo sapiens), B2RXH2. Potency, µM (titrated, usually from 57.1 µM), without a hit: top-dose activity change, negative = inhibition, hits mostly inhibitors. JMJD2E catalytic domain, FDH-coupled NADH fluorescence (FDH is formaldehyde dehydrogenase). hit rate 1.6% among 230,000. AID 2147, 2009;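 further: potency means the concentration at half of the fitted maximal effect; 0% = wells with enzyme and -100% = buffer wells without enzyme; nearly all actives have a fitted effect of over 50% in size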
PNC assembly inh = High Content Assay for Compounds that inhibit the Assembly of the Perinucleolar Compartment. PC3M PTB-GFP, PNC prevalence imaging, 16 h; hits give low values. activity change (PNC), negative = inhibition, % at 10 µM. hit rate 3.1% among 140,000. AID 2417, 2010;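 active means readout at or below -70, meaning at least 70% loss of cells showing the perinucleolar compartment, a nuclear body marking cancer cells; inconclusive means readout between -30 and a set limit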;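 further: plate controls were DMSO wells for no effect and camptothecin positive control wells for full effect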
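Read-out is percentage of cells bearing a perinucleolar compartment, from automated 20x imaging of fixed, Hoechst-stained PC3M PTB-GFP cells. Cells were seeded 4 h, then exposed 16 h to compound (23 nl of library stock) in duplicate plates.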
HPGD inh = qHTS Assay for Inhibitors of HPGD (15-Hydroxyprostaglandin Dehydrogenase) | 15-hydroxyprostaglandin dehydrogenase [NAD(+)] (Homo sapiens), P15428 | purified HPGD, NADH fluorescence kinetic, PGE2 substrate | Potency, µM, for the others: at the highest dose activity change, negative = inhibition, usual class: inhibitors | hit rate 4.3% among 150,000; further: potency means the concentration at half of the fitted maximal effect
Target sequence (P15428 whole entry, looked up): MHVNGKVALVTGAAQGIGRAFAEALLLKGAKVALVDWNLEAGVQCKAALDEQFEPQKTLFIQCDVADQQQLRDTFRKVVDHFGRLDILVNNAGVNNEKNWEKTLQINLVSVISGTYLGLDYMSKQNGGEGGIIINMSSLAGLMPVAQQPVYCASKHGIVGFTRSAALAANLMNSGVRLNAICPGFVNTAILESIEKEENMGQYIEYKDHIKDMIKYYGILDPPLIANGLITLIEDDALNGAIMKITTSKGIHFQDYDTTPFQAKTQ
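20 nM HPGD preincubated 15 min at room temperature with compound in 50 mM Tris-HCl pH 8, 0.01% Tween 20. Started with 1 mM NAD+ and 30 uM prostaglandin E2; NADH fluorescence (360/450 nm) read 5 times over 30-s intervals, last minus first.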
The depositor's hits bear a star; ? = inconclusive; / = not tested or not shown. Unless noted, the call rests on the fitted dose curve; in most records, active means well fitted inhibition curve with a large enough effect (not every such curve was filed as active); inconclusive means small, poorly fitted or top-dose-only effect, or another doubt; inactive means no such curve, though single readings can be large or run the other way. Unless noted, on the % scale 0 is the no-effect control and ±100 the full control effect.

SMILES	ALDH1A1 inh	KDM4E inh	PNC assembly inh	HPGD inh
CC(/C=N/n1c(-c2ccco2)n[nH]c1=S)=C\c1ccco1	32µM*	?	62	14µM*
Nc1nc(-c2cccnc2)nc2sc3c(c12)CCCC3	-6%	?	/	/
CCS(=O)(=O)c1ccc2c(c1)N(S(=O)(=O)c1ccc(Cl)cc1)CC(C(=O)O)O2 (configuration not stated)	-4%	-14%	/	/
COc1cccc(/C=N/NC(=O)c2cc3c(OC)cccc3[nH]2)c1O	-6%	25µM*	?	-10%
CCOc1cc(C)c(C(C)C)cc1S(=O)(=O)NCc1ccccn1	14µM*	8%	-82*	2%
O=C(CSCc1ccc(F)cc1)NC1CCCC1	-5%	-2%	-1	-19%
CC1CCC2(CC1)NC(=O)N(CC(=O)N1CCc3ccccc3C1)C2=O (configuration not stated)	1%	7%	/	/
N#CNC(=Nc1cccc(F)c1)SCc1ccccc1	-1%	-3%	-103*	-1%
O=C(NCc1ccco1)C(c1cccs1)N(Cc1ccccc1)C(=O)Cn1nnc2ccccc21 (configuration not stated)	-6%	0%	?	-5%
COC(=O)c1cc2oc(C)cc2n1CC(=O)Nc1cc(C)cc(C)c1	-14%	-21%	?	-13%
Cc1cccc(N2CSC3=C(C#N)C(c4ccc(C)o4)CC(=O)N3C2)c1 (configuration not stated)	8.9µM*	28µM*	?	8.9µM*
COc1ccc2[nH]cc(CCNC(C)=O)c2c1	-2%	?	/	?
CCOC(=O)c1ccc(-n2c(C)nc3c(cnn3-c3ccccc3Cl)c2=O)cc1	?	7%	-113*	-3%
CCN(CC)c1ccc(C(NC(C)=O)NC(C)=O)cc1	14µM*	-14%	-4	-15%
CCOC(=O)c1cnc2ccc(C)cc2c1OCc1cc(F)cc(F)c1	14µM*	1%	5	-21%
CC(C)NC(=S)Nc1ccc2nc3n(c(=O)c2c1)CCCCC3	4%	-2%	-22	16%
CNc1nc(-c2ccc3c(c2)CCN3C(=O)c2ccccc2F)cs1	25µM*	-17%	/	/
COc1ccc(Cl)cc1N(C)C(=O)CCc1nc(-c2ccc(C)cc2)no1	-8%	4%	-1	-22%
COc1ccc2c(C(=O)CN(C)C3CCCCC3)c[nH]c2c1	?	1%	-100*	-15%
CCOC(=O)c1c(NC(=O)Nc2ccc(Cl)cc2)sc(C)c1C	?	10%	112	?
